Screens (PubChem)
RmlCD inh mix: inhibitors of RmlC and RmlD coupled enzymes; RmlC/RmlD coupled enzyme inhibition, 384-well mixture HTS; inhibition, % at 5.5 µM; hit rate 0.39% among 110,000; AID 1532; in the data active means inhibition above about 30%, passing the limit was not always enough; inconclusive means no clear call, values can overlap the other calls
HIV RNase H inh-1: blocks HIV-1 RNase H cleavage of RNA/DNA duplex | RT-RNase H RNA/DNA duplex cleavage, fluorescence | hit rate 1.9% among 65,000 | inhibition, % at 10 µM; in the data active means inhibition above about 50%
HIV RNase H inh-2: confirmation of HIV-1 reverse transcriptase RNase H inhibitors | Recombinant RT RNase H, fluorescent RNA/DNA duplex cleavage | shares compounds with HIV RNase H inh-1 | inhibition, % at 10 µM | hit rate 39% among 1,000; in the data active means inhibition above about 48%; inconclusive means no clear call, values can overlap the other calls
An asterisk follows results filed as active; ? = inconclusive; · = no result shown. The entries come from a sample that favours hits as a whole.

SMILES	RmlCD inh mix	HIV RNase H inh-1	HIV RNase H inh-2
NC(=O)CN(c1ccccc1)C1SC(=O)N(Cc2ccccc2)C1=O (configuration not stated)	7	2	·
Cc1cccc(NC(=O)CN(c2ccc(C(C)C)cc2)S(=O)(=O)c2c(C)nn(C)c2C)n1	9	·	·
O=C(CSc1nnc(COc2ccc(Cl)cc2)o1)N1CCN(c2ccccc2)CC1	-2	0	·
CCOc1ccccc1NC(=O)C(Sc1ccccc1)c1ccccc1 (configuration not stated)	-23	·	·
Cn1c(=O)n(C)c2cc(/C=N/n3cnnc3)ccc21	14	59*	0
Cc1nc(CS(=O)(=O)c2ccc(Cl)cc2)cc(Sc2ccc(Cl)cc2)n1	-11	·	·
COc1ccc(CNC(=O)c2ccc(N3CCC4(CC3)CC(c3ccc(Cl)cc3)=NO4)c(N)c2)cc1	-34	·	·
Cc1ccc2nc(NC(=O)CSc3nc4c(c(=O)n3C)SC(C)C4)sc2c1 (configuration not stated)	10	79*	42
Cc1ccc(-c2nnc(SCC(=O)Nc3ccc(S(=O)(=O)N4CCCCCC4)cc3)o2)cc1	11	65*	?
O=C(O)C[C@H]1c2cc(F)ccc2S(=O)(=O)N1C1CCN(Cc2ccccc2)CC1	-11	·	·
COc1ccc(N(Cc2cc(=O)[nH]c3ccccc23)C(=O)c2ccco2)cc1	-9	9	·
COc1cccc(-c2cc(C(F)(F)F)n3ncc(C(=O)NCC4CCCO4)c3n2)c1 (configuration not stated)	8	-22	·
COc1ccc(-c2cc(C(=O)Nc3c(C)nn(Cc4ccc(Cl)cc4)c3C)no2)cc1	-10	62*	-6
Cc1ccccc1C(=O)Nc1ccc(Cl)cn1	-13	-13	·
O=C(CCSc1nnc(-c2ccncc2)o1)Nc1ccccc1Cl	-7	·	·
CCOC(=O)CSc1nc2cc(OCC)ccc2cc1C#N	-5	-7	·
CCOC(=O)c1cc2c(=O)n3ccccc3nc2n(Cc2ccccc2Cl)c1=N	·	-6	·
Cc1cccc(N2CSC3=C(C#N)C(c4ccc(C)o4)CC(=O)N3C2)c1 (configuration not stated)	-24	94*	55*
O=C(Nc1ccccn1)C(=O)N1CCCCC1	2	·	·
O=c1c(-c2ccc3c(c2)OCCO3)coc2c(CN3CCOCC3)c(O)ccc12	13	-5	·
Cc1nc2sc(C(=O)O)c(N)c2c2c1COC(C)(C)C2	5	9	·
CCOC(=O)C1=C(C)N=c2s/c(=C3\C(=O)Nc4ccccc43)c(=O)n2C1c1ccc2c(c1)OCO2 (configuration not stated)	6	86*	67*
CCOC(=O)c1c(NC(=O)CSc2n[nH]c(N)n2)sc(CC)c1C	-65	-67	·
Cc1cc(NC(=O)CSc2ccccc2)no1	-11	-9	·
CC(C)(C)NS(=O)(=O)c1ccc(NC(=O)C(Sc2ccccc2)c2ccccc2)cc1 (configuration not stated)	-11	·	·
SMILES	RmlCD inh mix	HIV RNase H inh-1	HIV RNase H inh-2
Cc1cccc(-n2c(O)c(C=Nc3ccc4c(c3)OCO4)c3ccccc3c2=O)n1	-6	65*	23
Cc1cc(O)ccc1Nc1nc(-c2sc(N)nc2C)cs1	6	73*	49
CCN(CC)c1ccc(C(=O)Nc2cccc(F)c2)cc1	-4	6	·
COC(=O)c1ccccc1NC(=O)Cn1cnc2c(cnn2-c2ccccc2)c1=O	-15	74*	30
COc1cccc(C(=O)CSc2nnnn2C2CCCCC2)c1	-9	·	·
CCc1cccc2c(C=C(C#N)C#N)cn(CC(=O)N3CCCCCC3)c12	14	·	·
COc1ccc(NS(=O)(=O)c2cccc(-c3nnc4n3CCCCC4)c2)cc1	11	-8	·
CCOCCCn1c(=N)c(C(N)=S)cc2c(=O)n3cccc(C)c3nc21	0	10	·
CC(=O)NC(=O)Nc1sc(=S)n(C)c1C	-13	17	·
CCC(=O)N(Cc1cc(=O)[nH]c2ccccc12)c1cccc(C)c1	60	70*	2
O=C(NCCc1ccccc1)[C@@H]1CC=C[C@@H]2CCN(C3CCCCC3)C(=O)[C@@H]21	-10	·	·
c1ccc2[nH]c(SN3CCOCC3)nc2c1	13	91*	66*
CCOC(=O)c1ccc(N2CSC3=C(C#N)C(c4cccs4)CC(=O)N3C2)cc1 (configuration not stated)	-12	35	·
CCOC(=O)CSc1nc2cc(C(=O)NCc3ccco3)ccc2c(=O)n1-c1ccc(F)cc1	6	84*	66*
CC1CCCC(NC(=O)C2CCCN2S(=O)(=O)c2cccc3nsnc23)C1C (configuration not stated)	11	·	·
C=CCn1c(-c2ccccc2)n[nH]c1=S	-13	7	·
CCn1c(CNC(=O)c2ccc(OC)cc2)nnc1SCC(=O)c1ccccc1	-9	4	·
CCN1C(=O)N[C@@H](CCc2ccccc2)[C@H](C(=O)OC)[C@H]1C	6	·	·
O=C(c1ccc(=O)n(Cc2ccc(Cl)c(Cl)c2)c1)N1CCOCC1	6	·	·
N#Cc1c(-c2ccncc2)c2c([nH]c1=S)CCCC2	8	·	·
CCOc1cc(C2CC(=O)N3CN(C4CCCCC4)CSC3=C2C#N)ccc1O (configuration not stated)	-11	79*	72*
COc1ccc(OC)c(CCNC(=O)Cn2sc3nc(C)cc(C)c3c2=O)c1	7	97*	57*
Cn1c(=O)c2c(SCc3ccccc3)nc(-c3ccco3)nc2n(C)c1=O	-6	52*	13
O=c1c(O)c(-c2ccc(O)cc2O)oc2cc(O)cc(O)c12	·	75*	59*
CCn1c(SCC(=O)Nc2oc(-c3ccccc3)c(-c3ccccc3)c2C#N)nnc1-c1cc(OC)cc(OC)c1	-5	·	·
SMILES	RmlCD inh mix	HIV RNase H inh-1	HIV RNase H inh-2
CCCOc1c(OC)cccc1C1CC(=O)Nc2cc(OC)c(OC)c(OC)c21 (configuration not stated)	-16	66*	35
COc1cc(CCN2C(=O)N[C@@H](CCc3ccccc3)C(C(C)=O)=C2C)cc(OC)c1OC	-8	·	·
COc1ccc(-c2ccc3oc(-c4ccsc4)cc3c2)cc1	-10	·	·
O=C1C2C(C(=O)N1c1ccncc1)C1C=CC2C12CC2 (configuration not stated)	-8	74*	29
CC1=C(C)NC(=S)SC1	-13	55*	5
CCOC(=O)C1=C(C)N=c2s/c(=C\c3ccncc3)c(=O)n2C1c1ccc2c(c1)OCO2 (configuration not stated)	2	20	·
Cc1ccc(-c2cc(C(=O)Nc3cccnc3)c3ccccc3n2)o1	-21	69*	32
Nc1nc(NC(=O)c2cccc(S(=O)(=O)N3CCCCCC3)c2)nc(-c2ccccc2)n1	6	66*	9
Cc1nn2c([nH]c(=O)c3ccccc32)c1C=O	-5	·	·
CC(C)c1nc(CN(C)C(=O)N[C@H](C(=O)N[C@@H](Cc2ccccc2)C[C@H](O)[C@H](Cc2ccccc2)NC(=O)OCc2cncs2)C(C)C)cs1	-16	·	·
COc1cc(-c2nnc(SC/C=C/c3ccccc3)n2N)cc(OC)c1OC	-2	·	·
CCCC(=O)Nc1cc(C)c2c(=O)oc3ccccc3c2n1	8	-18	·
CCCCNC(=O)CN(c1cccc(Br)c1)S(C)(=O)=O	-7	·	·
O=S1(=O)C=C(Sc2nnc(-c3ccccc3)o2)c2ccccc21	·	65*	21
